From ChEMBL document CHEMBL3988442, “University of Dundee, Small-Polar-MMV Screening Library” (2021) come the findings set out here.

Out of some 48,000 compounds screened, about 13,000 (27%) showed an effect of 50% or more. Some of the results follow.

For the assay, the system named is Wolbachia pipientis. Kind of assay: Anti-Wolbachia Cell-Based Screen. Further details: scale not given: in the data most compounds retested in dose-response had high values. Format: functional. The settings on record: 5 µM.
Turning to `Cc1ccc(CN2CC[C@H]3OCC[C@@H](C(=O)NCC4CC4)[C@@H]3C2)s1.O=C(O)C(F)(F)F`, the “Percent Effect” value was -8.513%.
As for `CCCC(=O)NC(C)(C)Cc1ccccc1OC`, the “Percent Effect” value turned out to be 8.655%.
As for `CN(C)c1ncnc2c1CCN(Cc1nccs1)CC2.O=C(O)C(F)(F)F`, the figure is 13.78%; as for `CCN(Cc1cnn(C)c1)C(=O)c1cc2ccccc2c(=O)[nH]1`, 2.375%; as for `O=C(O)C(F)(F)F.O=C(O)C(F)(F)F.O=C(c1ccsc1)N1CCOC2(CCN(Cc3cccnc3)CC2)C1`, -15.45%.
As for `Cc1nc(C)n(CC2CN(c3ccc(C#N)cn3)CCO2)n1` (centres undefined), the figure is -2.345%; as for `Cc1nc(N2CCN(C(=O)C(C)(C)C)CC2)cc(-n2cnc(C)c2C)n1`, -0.05678%.
As for `COCC(=O)NCCc1nc(N(C)C)ncc1-c1ccncc1`, the figure is 144%; as for `CN(Cc1ccc(Cl)s1)C(=O)CN(C)C1CCCc2ccccc21` (centres undefined), -6.291%.
Turning to `O=C(Nc1ccccc1OCc1ccccn1)NC1CCOCC1`, the “Percent Effect” value was 8.72%.
On to `Cc1ccc(S(=O)(=O)N2CC(C)Oc3ncccc32)c(C)c1` (centres undefined), for which the “Percent Effect” value is -17.54%.
Take `COC(C)(C)c1noc(C2(C#N)CCCCC2)n1`: the “Percent Effect” value is reported as -1.328%.
As for `CN(Cc1cnn(C)c1)C(=O)CN1CCCC(Cn2cncn2)C1` (centres undefined), the figure is 99.58%; as for `O=S(=O)(Cc1ccccc1Cl)NCCCN1CCCC1`, -15.99%; as for `CCC(O)CN(Cc1cccc(C(=O)N(C)C)c1)c1ccccc1` (centres undefined), 6.575%.
For `CCc1nc(C2CCCN2C(=O)c2cc(C3CC3)[nH]n2)no1` (centres undefined), the “Percent Effect” value was -2.923%.
For `COCCN1CC[C@]2(CN(C(=O)c3ccc[nH]3)C[C@H]2C)C1=O` the value was 91.74%; for `CN1CC(C(=O)NCCc2ccc(Br)cc2F)CC1=O` (centres undefined), 108.1%.
For `Cc1cc(CN2CCOC(C)(C(=O)N3CCOCC3)C2)no1` (centres undefined) the value was 109.8%; for `COC[C@H]1CCC[C@]12CN(CCc1ccccc1)CCO2.O=C(O)C(F)(F)F`, 30.11%; for `CCc1ccc(-c2nn3c(nc2=O)-c2ccccc2NC3C(=O)O)cc1` (centres undefined), -8.075%.
For `CN(C)S(=O)(=O)N1CCCCC1CCc1ccc(O)cc1` (centres undefined) the value was 3.428%.
On to `Cc1cnn(C2CN(CC(O)COCc3ccc4c(c3)OCO4)C2)c1` (centres undefined), for which the “Percent Effect” value stood at -34.94%.
For `Cc1csc(C(Cc2ccsc2)NC(=O)CN(C)Cc2cccnc2)n1.Cl` (centres undefined) the value was 118.2%; for `Cc1ncsc1CN1C[C@@H]2COC[C@]2(C(=O)NC(C)C)C1.O=C(O)C(F)(F)F`, -19.77%; for `CN(C)C(=O)CNC(CC(F)(F)F)c1ccc(Cl)cc1` (centres undefined), 1.329%.
For `COc1cccc(CC(C)NC(=O)c2ccc(CNC(C)=O)cc2)c1` (centres undefined) the value was -2.536%; for `Cc1ncc(-c2ccccn2)c(CCNC(=O)C2CCCC2)n1`, 121.3%.
Regarding `Cc1c[nH]nc1C1CCCCN1C(=O)CCn1nccc1C` (centres undefined), the “Percent Effect” value turned out to be 91.05%.
With `NC(=O)C1CCN(Cn2nc(-c3ccccc3)oc2=O)CC1`, the “Percent Effect” value is -3.823%.
For `Cc1ccccc1-c1cc(NC(=O)Cn2ccccc2=O)n(C)n1` the value was -15.16%; for `O=C(O)C(F)(F)F.O=C(c1ccccc1-c1ccccc1)N1C[C@@H]2CNC[C@]2(C(=O)O)C1`, 7.106%.
With `Cc1cc(CN2CCC(N(C)Cc3nnc(C4CC4)n3C)C2)on1` (centres undefined), the “Percent Effect” value is reported as 124.1%.
For the compound `CSCc1noc(CNC(=O)c2cc(C)c(C)[nH]c2=O)n1`, the “Percent Effect” value is -3.67%.
As for `O=C1NCC2(CCCN(CCc3ccccc3)C2)Oc2ccccc21` (centres undefined), the figure is -15.46%.
With `Cc1nn(C)c2nc3c(c(C(=O)/N=c4\[nH]nc(C(C)C)s4)c12)CCC3`, the “Percent Effect” value is 112.1%.
As for `CC(C)N1CCc2onc(Cn3cccc3)c2C1.O=C(O)C(F)(F)F`, the figure is -0.5475%.
For `O=C(CCC1CCN(C(=O)c2cnco2)CC1)NCc1cccc(Cl)c1` the value was 11.71%; for `CCOc1cccc(C(=O)N2C[C@H]3CC[C@@H]2CN(C(=O)C2CCC2)C3)c1`, -8.209%; for `O=C1CCOC[C@]2(CN(Cc3ccccc3)C[C@H]2c2ccccc2)N1`, 85.32%.
As for `COCCCC1(CO)CCCN(CCc2ccccn2)C1` (centres undefined), the “Percent Effect” value is 15.21%.
For `COc1cccc(C(=O)N2CCOCC2CN(C)C)c1OC.O=CO` (centres undefined) the value was 3.966%; for `CC(=O)c1cc(CN2C[C@H]3CC[C@@H]2CN(S(=O)(=O)N(C)C)C3)cs1`, -15.69%; for `CCOCc1cnc2n1CCN(Cc1nc(C)cs1)C2C.O=C(O)C(F)(F)F` (centres undefined), -1.73%.
As for `Cn1c(=O)[nH]c2cc(C(=O)OCC(F)F)ccc21`, the figure is -3.927%; as for `O=C(c1ccc(C2CCCO2)s1)N1Cc2ccccc2C1` (centres undefined), -6.563%; as for `CC(C)c1nn(C)c(N(C)C)c1CNCc1cscn1.Cl`, -8.215%.
Take `Cc1cccc(CN2C[C@@H]3CN(C(=O)c4ccsc4)C[C@@H]3C2=O)c1`: the “Percent Effect” value is 0.6245%.
With `COCc1cnc2n1CCN(C(=O)c1cc3ccccc3o1)C2C` (centres undefined), the “Percent Effect” value was -14.51%.
